# An excerpt weighted towards active compounds, which were near 12% of everything screened.
# HP1b chromo inh – blocks HP1-beta chromodomain binding to methylated histone tails | hit rate 0.56% among 390,000 | Potency, µM (doses to about 114 µM), hits mostly inhibitors | AlphaScreen HP1-beta / biotin-H3K9me3 peptide binding | AID 540317; note: nearly all actives have a fitted effect of over 70% in size
#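 HP1-beta protein (50 nM final) preincubated 30 min at room temperature with biotinylated H3(1-18)K9me3 peptide (50 nM) in PBS pH 7.4, 0.01% Tween-20, then compound added for 30 min. AlphaScreen streptavidin donor/nickel chelate acceptor beads (10 ug/mL final), 30 min dark, luminescence read.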
# BAZ2B inh – BAZ2B (human) inhibition. Q9UIF8. AlphaScreen BAZ2B-H3K14Ac peptide displacement. Potency, µM (highest dose often 114 µM), actives largely listed as inhibitors. hit rate 4.4% among 360,000. AID 504333; note: nearly all actives have a fitted effect of over 60% in size
#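 Compounds, titrated to a top concentration of 110 uM, were incubated 30 min at room temperature with preformed BAZ2B/acetyl-K14 H3 peptide complex (50 nM each). Proximity signal was measured by AlphaScreen after 20 min with beads.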
# G9a inh – blocks human histone lysine methyltransferase G9a; Q96KQ7; G9a H3K9 monomethylation, AlphaScreen, 2 h; Potency, µM (top dose mostly 102 µM), usual class: inhibitors; hit rate 8.8% among 350,000; AID 504332; note: nearly all actives have a fitted effect of over 75% in size
#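 G9a (20 nM) was preincubated 15 min with compound, then reacted 2 h at room temperature with 500 nM biotin-H3K9 peptide and 20 µM SAM. Monomethyl-H3K9 detected by AlphaScreen using anti-H3K9me1 antibody.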
# JMJD2A Tudor inh – inhibitors of human JMJD2A Tudor domain; O75164; AlphaScreen JMJD2A-Tudor / H3K4me3 peptide binding; Potency, µM (doses to about 114 µM), actives largely listed as inhibitors; hit rate 4.4% among 390,000; note: nearly all actives have a fitted effect of over 50% in size
# Target sequence (O75164 whole entry, looked up, the tested form may be a part): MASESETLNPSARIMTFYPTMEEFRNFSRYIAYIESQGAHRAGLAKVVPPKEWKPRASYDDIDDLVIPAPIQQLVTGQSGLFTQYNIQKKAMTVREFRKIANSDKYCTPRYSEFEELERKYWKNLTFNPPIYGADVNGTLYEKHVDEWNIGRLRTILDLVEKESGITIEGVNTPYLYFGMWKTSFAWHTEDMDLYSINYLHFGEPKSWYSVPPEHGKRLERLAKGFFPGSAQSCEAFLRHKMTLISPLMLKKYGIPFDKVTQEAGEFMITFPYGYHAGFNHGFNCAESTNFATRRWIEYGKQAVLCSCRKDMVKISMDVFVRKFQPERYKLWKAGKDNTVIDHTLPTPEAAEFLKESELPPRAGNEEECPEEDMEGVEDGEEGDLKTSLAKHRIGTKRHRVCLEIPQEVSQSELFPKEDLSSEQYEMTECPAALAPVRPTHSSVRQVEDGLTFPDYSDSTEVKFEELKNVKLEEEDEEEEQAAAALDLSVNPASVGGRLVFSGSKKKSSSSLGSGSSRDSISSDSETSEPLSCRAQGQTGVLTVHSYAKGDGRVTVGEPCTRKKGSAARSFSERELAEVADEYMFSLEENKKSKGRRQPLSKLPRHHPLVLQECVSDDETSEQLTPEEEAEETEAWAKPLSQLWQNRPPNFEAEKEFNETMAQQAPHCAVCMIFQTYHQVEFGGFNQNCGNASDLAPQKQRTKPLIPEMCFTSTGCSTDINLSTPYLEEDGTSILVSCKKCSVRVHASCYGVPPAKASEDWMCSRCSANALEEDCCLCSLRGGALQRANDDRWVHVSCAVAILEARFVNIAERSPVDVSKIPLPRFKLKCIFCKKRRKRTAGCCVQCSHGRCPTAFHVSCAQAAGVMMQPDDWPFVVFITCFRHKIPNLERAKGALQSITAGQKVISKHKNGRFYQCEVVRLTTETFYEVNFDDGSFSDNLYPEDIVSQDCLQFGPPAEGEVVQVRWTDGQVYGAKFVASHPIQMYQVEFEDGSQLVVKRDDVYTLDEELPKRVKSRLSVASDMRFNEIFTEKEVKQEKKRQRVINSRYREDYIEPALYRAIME
# Sfp inh – Sfp phosphopantetheinyl transferase inhibition | Q9F4F7 | Biochemical Sfp PPTase activity, qHTS | Potency, µM, hits mostly inhibitors | hit rate 3.5% among 310,000 | AID 1490;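 note: the enzyme is Sfp with the accession as filed and its product quenches rhodamine fluorescence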
#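 Compounds were incubated with enzyme (final 15 nM) for 15 min at room temperature before substrate addition started the reaction. Fluorescence at 525 nm excitation, 598 nm emission was recorded immediately and after 30 minutes.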
# TDP1 block – TDP1 (human) enzyme inhibition | Q9NUW8 | recombinant TDP1, AlphaScreen DNA substrate cleavage | Potency, µM (top dose mostly 130 µM), usual class: inhibitors | hit rate 0.28% among 350,000 | AID 485290; note: nearly all actives have a fitted effect of over 40% in size
#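 Recombinant human Tdp1 (E. coli-expressed, 1 nM final) preincubated with compounds 15 min at room temperature, then 5'-biotin/3'-phosphotyrosine-FITC DNA substrate (15 nM final) added for 5 min. AlphaScreen beads (10 ug/ml final) added 10 min; cleavage lowers signal.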
# Hits are given with their value; i = inactive; ? = inconclusive; nt = no result given; [ ] = another dose, or the depositor's remark. Calls come from the whole dose curve; as a rule, active = well fitted curve in the direction sought with a large enough effect; inconclusive = small, poorly fitted or top-dose-only effect, or another doubt; inactive = no such curve, though single readings can be large; an effect the other way counts as inactive or inconclusive.
SMILES,HP1b chromo inh,BAZ2B inh,G9a inh,JMJD2A Tudor inh,Sfp inh,TDP1 block
O=C(CCc1ccccc1)Nc1ccccc1[N+](=O)[O-],i,i,?,i,i,i
COc1ccccc1/C=C/CN1CCCCC1,?,79µM,28µM,1.4µM,i,nt
Cc1cccc(C2c3[nH]c4ccccc4c3CCN2C(=O)c2cc3c([nH]c2=O)CCCC3)n1 (centres undefined),i,45µM,i[12.7 µM],?,i,i
CCOc1cc(/C=C2\NC(=S)N(C)C2=O)ccc1OCc1ccc(C(=O)O)cc1,i,71µM,?,?,i,nt
CN(C)C(=O)c1ccc(NC(=O)COC(=O)CCN=C2NS(=O)(=O)c3ccccc32)cc1,i,nt,nt,i,nt,nt
COc1cc(OC)cc(-c2nc3ccccc3c(=O)n2OC(=O)c2ccccc2C)c1,i,i,i,i,i,i
OCCN1CCN(CCC=C2c3ccccc3Sc3ccc(Cl)cc32)CC1,nt,nt,?,nt,i,i
CCCCn1c(SCC(=O)c2cc(OC)ccc2OC)nc2cc(S(N)(=O)=O)ccc21,i,i,?,i,i,i
CCOC(=O)c1ccc(NC(=O)c2c(NCc3ccc(OC)c(OC)c3OC)sc3c2CCC(C)C3)cc1 (centres undefined),i,?,i,?,nt,i
CCc1ccc(OCc2n[nH]c(=S)n2Cc2ccccc2)cc1,i,i,i,?,i,i
CCC(C)NC(=O)C1(NC(=O)Nc2ccccc2)CCCCC1 (centres undefined),?,i,i,18µM,i,i
CN1CCC(OC(=O)c2cccc(Cl)c2)CC1,i,i,i,i,i,i
COC(=O)c1c(-c2cccs2)csc1NC(=O)c1cccc(Cl)c1,i,i,?,i,nt,?
NC(=O)CC(NC(=O)c1ccccc1)c1ccc(NC2CCC2)c([N+](=O)[O-])c1 (centres undefined),i,i,?,i,i,i
O=C(N1CCc2[nH]c3ccccc3c2C1)C(F)(F)F,i,i,i,i,i,nt
Nc1ccc2c(c1)Nc1ccccc1CC2,i,28µM,nt,50µM,i,i
COc1ccc(-n2ccnc(NCc3cccs3)c2=O)cc1OC,i,i,?,i,nt,i
O=c1c2cccnc2[nH]c(=S)n1CCCN1CCN(c2ccc(F)cc2)CC1,i,i,i,i,i,i
Cc1ccc2cccc(N=Cc3c(C)[nH]n(-c4ccccc4)c3=O)c2n1,i,i,10µM,?,i,i
Cc1nn(Cc2ccc(Cl)c(Cl)c2)c(C)c1NC(=O)c1cc(-c2ccc3c(c2)OCO3)on1,i,50.1µM,56.2µM,i,i,i
COc1ccc(Br)cc1CN1C(=O)NC2(CCCCCC2)C1=O,i,i,i,i,i,i[0.0935 µM]
COc1ccc2c(-c3ccccc3)cc(SC(C)C(N)=O)nc2c1 (centres undefined),i,i,12.6µM,i,i,i
Cc1cc2nn(-c3ccc(Cl)cc3)nc2cc1N,i,?,13µM,i,i,nt
O=C(c1cccc([N+](=O)[O-])c1)N1CCN(c2ccc(Nc3ccccc3)nn2)CC1,i,i,i,i,nt,i
COc1ccc(Cc2nnc(N)s2)cc1OC,i,i,7.9µM,i,22µM,i
SMILES,HP1b chromo inh,BAZ2B inh,G9a inh,JMJD2A Tudor inh,Sfp inh,TDP1 block
Cc1ccc(C(=O)O)cc1NC(=S)NC(=O)c1ccc(COc2ccccc2)cc1,i,50µM,nt,?,50µM,nt
O=C(C1CCN(Cc2ccc(OCc3ccccc3)cc2)CC1)N1CCCC1,?,79µM,14µM,1.6µM,?,i
Cn1cccc1-c1nc2ccc(NC(=O)c3ccco3)cc2[nH]1,?,50.1µM,?,?,i,i
COc1ccc(N2CCN(CC(O)COc3ccc(C)cc3C)CC2)cc1 (centres undefined),?,40µM,40µM,45µM,i,nt
O=C(C[n+]1cc(Br)cc2ccccc21)c1ccccc1,i,?,45µM,?,i,i
Nc1cc(=O)nc(SCC(=O)Nc2ccccc2)n1CCc1ccccc1,i,i,i,i,nt,i
Cc1ccc(NC(=O)CCC(=O)c2cccs2)nc1,i,?,45µM,?,nt,nt
Cc1c(C(=O)Nc2cccnc2)oc2ccc(Br)cc12,i,i,i,i,i,i
O=C(Nc1ccc2oc(-c3cccnc3)nc2c1)c1ccco1,i,i,50µM,i,i,i
O=C1NN(c2ccc(Cl)c(Cl)c2)C(=O)/C1=C/c1cccc(OC(=O)c2cccs2)c1,nt,50.1µM,?,nt,?,i
CN(C)CCOc1ccccc1Cc1ccccc1,i,?,?,i,i,i
CCOc1ccc(NC(=O)COC(=O)Cc2ccc(S(=O)(=O)N3CCOCC3)s2)cc1,i,?,39.8µM,i,i,i
COc1ccc(CCNC(=O)c2nnn(CC(=O)Nc3cccc(F)c3)c2N)cc1OC,i,50µM,45µM,?,i,i
N#Cc1nc(COc2ccc(-c3ccccc3)cc2)oc1N1CCC(C(N)=O)CC1,i,nt,nt,i,nt,i
CCOC(=O)c1c(S(=O)(=O)NCc2ccc(OC)cc2)c(C)n(C)c1C,i,i,i,i,i,i
COc1cc(OC)c(NC(=O)CCCn2nc(C)c3sc4ccccc4c3c2=O)cc1Cl,i,?,14µM,?,nt,i
Cc1nnc(SCc2ccccc2Cl)c2cc3sccc3n12,i,?,?,i,nt,i
CCOC(=O)c1[nH]c2ccc(Br)cc2c1NC(=O)CCN1CCC(C)CC1,i,i,i,i,i,i
Nc1ncnc2oc(-c3ccoc3)c(-c3ccco3)c12,56.2µM,nt,nt,50.1µM,nt,?
COc1ccc(NC(=O)CSc2nc3c([nH]c4ccccc43)c(=O)n2-c2ccccc2)c(OC)c1,i,i,i,i,nt,i
CO[C@@H](C(C)C)[C@@H](C)[C@@H]1OC(=O)C[C@@H]1O,nt,nt,nt,nt,i,i[21 µM]
O=C(NCCSc1c[nH]c2ccccc12)c1ccco1,i,i,71µM,i,i,i
Oc1ccc(O)c(Cc2nc3ccccc3[nH]2)c1,?,i,3.2µM,10µM,35µM,i
CC(C)N=c1scc(-c2cccs2)n1/N=C/c1ccc(O)c(O)c1O,25.1µM,31.6µM,3.98µM,22.4µM,11.2µM,i
COc1ccc(CC2=C(O)c3ccccc3C(=O)C2=O)cc1,i,?,?,i,i,i
Cc1ccc(NC(=O)Cc2n[nH]c(=S)n2C)cc1,i,i,?,8.91µM,i,i
COc1ccc(N2CCN(C(CNC(=O)C(=O)NC3CCCC3)c3ccco3)CC2)cc1 (centres undefined),i,i,7.1µM,i,nt,nt
Brc1ccc(CN2CCN(c3ccccc3)CC2)o1,?,56µM,?,3.2µM,i,nt
O=C(/C=C/c1ccco1)c1ccc(O)cc1,nt,?,?,nt,22.4µM,i
